Seven compounds from PubChem BioAssay (EPA / NIEHS) can be followed below.

SMILES strings stand for the structures. Results filed as inconclusive are left out. Activity calls are given as the source filed them. The calls were made as follows, unless noted: active = hit-call score of the fitted dose curve at least 0.9, where 1 is the maximum; inactive = score below 0.9.

The target of assay [1] is Retinoic acid receptor RXR-alpha (Homo sapiens) (UniProt P19793). Briefly: ATG_RXRa_TRANS: Attagene TRANS-FACTORIAL HepG2 Assay for human Retinoid X Receptor alpha (RXRa) (AID 2283012; active = hit-call score of the fitted dose curve at least 0.9, where 1 is the maximum). In a few lines: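 Measures exogenous chimeric NR-GAL4 activity in transfected HepG2 liver cells after 24 h of dosing. Induced reporter mRNA was detected by RT-PCR with capillary electrophoresis, and gain of signal was analysed against DMSO.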
Chain of Retinoic acid receptor RXR-alpha (Homo sapiens) (P19793 whole entry, looked up, the tested form may be a part): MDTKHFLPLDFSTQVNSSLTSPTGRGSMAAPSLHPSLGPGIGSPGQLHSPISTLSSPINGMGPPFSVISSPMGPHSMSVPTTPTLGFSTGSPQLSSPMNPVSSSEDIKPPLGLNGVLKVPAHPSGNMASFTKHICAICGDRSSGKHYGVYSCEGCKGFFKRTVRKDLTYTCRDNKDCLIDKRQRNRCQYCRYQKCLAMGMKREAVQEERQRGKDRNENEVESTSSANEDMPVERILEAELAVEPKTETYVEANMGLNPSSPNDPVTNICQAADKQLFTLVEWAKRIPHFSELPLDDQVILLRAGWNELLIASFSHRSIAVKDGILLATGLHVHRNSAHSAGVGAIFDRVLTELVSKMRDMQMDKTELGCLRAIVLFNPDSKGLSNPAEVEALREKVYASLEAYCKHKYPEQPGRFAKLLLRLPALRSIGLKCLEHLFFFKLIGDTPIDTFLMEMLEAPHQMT

The target in assay [2] is human Retinoid X Receptor beta (RXRb), RXRB (gene 6257) (UniProt P28702). Briefly: ATG_RXRb_TRANS: Attagene TRANS-FACTORIAL HepG2 Assay for human Retinoid X Receptor beta (RXRb) (AID 2283013; active = hit-call score of the fitted dose curve at least 0.9, where 1 is the maximum). The gist of the method:
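Chimeric receptor-Gal4 activity was assessed in transiently transfected human HepG2 cells after 24 h exposure. Transcripts from GAL4-UAS reporters were quantified by fluorescent RT-PCR and capillary electrophoresis, with DMSO as negative control and baseline.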

Read-out in assay [3]: E-selectin (Homo sapiens) (UniProt P16581)
Nature of the assay: BSK_3C_Eselectin: BioMAP Diversity Plus: 3C Assay for Eselectin Biomarker Activity (AID 2283015).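 As to outcome: cell surface E-selectin protein quantified by ELISA 24 h after dosing.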 Particulars: primary human endothelial cells (HUVEC); actives raise or lower the signal. In a few lines: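 Primary human umbilical vein endothelial cells (3C system), read 24 h after compound addition; E-selectin measured by ELISA. Bidirectional curve fitting against DMSO baseline; cytotoxicity by parallel SRB total-protein staining.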

Read-out in assay [4]: Interleukin-1 alpha (IL1a), IL1A (gene 3552)
Nature of the assay: BSK_BE3C_IL1a: BioMAP Diversity Plus: BE3C Assay for Interleukin-1 alpha (IL1a) Biomarker Activity (AID 2283016). Particulars: primary human bronchial epithelial cells; actives raise or lower the signal. The gist of the method: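 Signal from IL-1a ELISA, taken 24 h after chemical dosing of human bronchial epithelial cells, is compared with DMSO as baseline using bidirectional curve fitting.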

Read-out in assay [5]: Monocyte Chemoattractant Protein-1 (MCP1), CCL2 (gene 6347)
Nature of the assay: BSK_3C_MCP1: BioMAP Diversity Plus: 3C Assay for Monocyte Chemoattractant Protein-1 (MCP1) Biomarker Activity (AID 2283017). Particulars: primary human endothelial cells (HUVEC); actives raise or lower the signal. In a few lines: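 Human umbilical vein endothelial cells (3C system) exposed to chemicals for 24 h; MCP-1 quantified by ELISA against the DMSO baseline with bidirectional fitting, and parallel SRB staining used to assess cytotoxicity.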

Read-out in assay [6]: Monocyte Chemoattractant Protein-1 (MCP1), CCL2 (gene 6347)
Briefly: BSK_4H_MCP1: BioMAP Diversity Plus: 4H Assay for Monocyte Chemoattractant Protein-1 (MCP1) Biomarker Activity (AID 2283018). Particulars: primary human endothelial cells (HUVEC); actives raise or lower the signal. The gist of the method: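 Endothelial cells from umbilical vein were treated with test chemical, then after 24 h MCP-1 levels were quantified by ELISA; endpoint values came from bidirectional fitting with DMSO as baseline of activity.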

Read-out in assay [7]: Human Leukocyte Antigen - DR isotype (HLADR), HLA-DRA (gene 3122)
Briefly: BSK_3C_HLADR: BioMAP Diversity Plus: 3C Assay for Human Leukocyte Antigen - DR isotype (HLADR) Biomarker Activity (AID 2283019).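 As to outcome: ELISA of cell-surface HLA-DR on HUVEC 24 h after dosing.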 Conditions: primary human endothelial cells (HUVEC); actives raise or lower the signal. The gist of the method:
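HUVEC monoculture, HLA-DR measured by ELISA 24 h after chemical dosing. Fitted bidirectionally against DMSO baseline; parallel SRB staining assessed cytotoxicity, with 3C proliferation read by SRB at 48 h.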

Read-out in assay [8]: Interleukin-8 (IL8), CXCL8 (gene 3576)
Nature of the assay: BSK_3C_IL8: BioMAP Diversity Plus: 3C Assay for Interleukin-8 (IL8) Biomarker Activity (AID 2283020). Conditions: primary human endothelial cells (HUVEC); actives raise or lower the signal. In a few lines:
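Endothelial primary cells of human umbilical vein origin are dosed with chemical; after 24 h the IL-8 biomarker is measured by ELISA, and concentration–response is fitted in both directions versus DMSO.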

Read-out in assay [9]: Monokine induced gamma interferon (MIG), CXCL9 (gene 4283)
Briefly: BSK_3C_MIG: BioMAP Diversity Plus: 3C Assay for Monokine induced gamma interferon (MIG) Biomarker Activity (AID 2283021).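 As to AC50: MIG protein level measured by immunoassay in the treated endothelial cultures.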 Conditions: primary human endothelial cells (HUVEC); actives raise or lower the signal. The gist of the method:
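Endothelial primary cells (human umbilical vein) are dosed with test chemical in the 3C system. MIG levels are measured by ELISA at 24 h and fitted in both directions relative to DMSO.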

In assay [10] the target is human Vitamin D Receptor (VDR), VDR (gene 7421) (UniProt P11473). Nature of the assay: ATG_VDR_TRANS: Attagene TRANS-FACTORIAL HepG2 Assay for human Vitamin D Receptor (VDR) (AID 2283022; active = hit-call score of the fitted dose curve at least 0.9, where 1 is the maximum). In a few lines:
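HepG2 cells were transiently transfected with GAL4-UAS reporter units and a chimeric VDR-Gal4 construct, then dosed for 24 hours. Reporter mRNA was quantified by RT-PCR, fluorescent labeling, HpaI digestion and capillary electrophoresis; gain of signal analysed vs DMSO.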

A short description of assay [11]: BSK_3C_SRB: Viability Assessment in the BioMAP Diversity Plus: 3C Assay (AID 2283023).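 Also: fitted both ways against DMSO so a hit may be signal rise or drop.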 Conditions: primary human endothelial cells (HUVEC). In a few lines:
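Human umbilical vein endothelial cells in the 3C system, treated 24 h. Total protein measured by 0.1% sulforhodamine B staining after 10% TCA fixation, read at 560 nm; bidirectional fit versus DMSO.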

Read-out in assay [12]: Matrix Metallopeptidase 1 (MMP1), MMP1 (gene 4312)
Briefly: BSK_BE3C_MMP1: BioMAP Diversity Plus: BE3C Assay for Matrix Metallopeptidase 1 (MMP1) Biomarker Activity (AID 2283024). Conditions: primary human bronchial epithelial cells; actives raise or lower the signal. In a few lines: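 MMP1 signal, measured by ELISA after a 24 h chemical exposure of human primary bronchial epithelial cells, is analysed with bidirectional fitting using DMSO as negative control.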

A short description of assay [13]: BSK_3C_Vis: BioMAP Diversity Plus: 3C Assay for Morphology Visualization (AID 2283025).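 Also: fitted both ways so gain or loss versus DMSO counts.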 Conditions: primary human endothelial cells (HUVEC). In a few lines:
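Morphology read by light microscopy serves as a background control for the multiplexed 3C assay in human umbilical vein endothelial cells, taken 24 h after dosing, with DMSO as the negative control and bidirectional curve fitting.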

Read-out in assay [14]: Pselectin, SELP (gene 6403)
Briefly: BSK_4H_Pselectin: BioMAP Diversity Plus: 4H Assay for Pselectin Biomarker Activity (AID 2283026). Conditions: primary human endothelial cells (HUVEC); actives raise or lower the signal. The gist of the method: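 Endothelial primary cells (human umbilical vein) are dosed, incubated 24 h, and assayed for surface P-selectin by ELISA; responses in either direction are fitted relative to the DMSO negative control.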

Assay [15] is described as follows: BSK_4H_SRB: Viability Assessment in the BioMAP Diversity Plus: 4H Assay (AID 2283027).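 Also: cells exposed to compound for 24 h before staining.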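 As to AC50: curves fitted both ways versus DMSO so AC50 may be loss or gain.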 Conditions: primary human endothelial cells (HUVEC). The gist of the method: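 Cytotoxicity readout: sulforhodamine B (0.1%) staining of total protein after 10% TCA fixation, measured at 560 nm in human umbilical vein endothelium at 24 h. DMSO set the baseline; fitting was bidirectional.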

Read-out in assay [16]: Thrombomodulin, THBD (gene 7056)
Briefly: BSK_3C_Thrombomodulin: BioMAP Diversity Plus: 3C Assay for Thrombomodulin Biomarker Activity (AID 2283029). Conditions: primary human endothelial cells (HUVEC); actives raise or lower the signal. In a few lines:
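Endothelial cells from umbilical vein are dosed with test chemical and incubated 24 h. Thrombomodulin is then quantified by ELISA, with DMSO serving as negative control and activity baseline.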

Read-out in assay [17]: Urokinase-type plasminogen activator receptor (uPAR), PLAUR (gene 5329)
Nature of the assay: BSK_4H_uPAR: BioMAP Diversity Plus: 4H Assay for Urokinase-type plasminogen activator receptor (uPAR) Biomarker Activity (AID 2283030). Conditions: primary human endothelial cells (HUVEC); actives raise or lower the signal. In a few lines: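 Human umbilical vein endothelial cells in the 4H system, 24 h after chemical dosing. Cell-surface uPAR measured by ELISA, fitted in both directions versus DMSO; cytotoxicity checked by SRB total protein in parallel cultures.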

Read-out in assay [18]: Vascular endothelial growth factor receptor 2 (Homo sapiens) (UniProt P35968)
Briefly: BSK_4H_VEGFRII: BioMAP Diversity Plus: 4H Assay for Vascular endothelial growth factor receptor 2 (VEGFR2) Biomarker Activity (AID 2283031).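 As to AC50: cell-surface VEGFR2 protein level quantified by ELISA.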 Particulars: primary human endothelial cells (HUVEC); actives raise or lower the signal. The gist of the method:
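Primary human umbilical vein endothelial cells (4H system), 24 h exposure; cell-surface VEGFR2 measured by ELISA. Bidirectional fitting versus DMSO; cytotoxicity checked in parallel by SRB total-protein staining.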

For assay [19], the target named is human Thyroid Receptor alpha (THRa1), THRA (gene 7067) (UniProt P10827). Nature of the assay: ATG_THRa1_TRANS: Attagene TRANS-FACTORIAL HepG2 Assay for human Thyroid Receptor alpha (THRa1) (AID 2283014; active = hit-call score of the fitted dose curve at least 0.9, where 1 is the maximum). The gist of the method: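 HepG2 cells transiently transfected with chimeric NR-Gal4 and GAL4-UAS reporter units, dosed 24 h. Reporter mRNA quantified by RT-PCR, fluorescent labeling, HpaI digestion and capillary electrophoresis; gain-of-signal fit versus DMSO.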
Chain of human Thyroid Receptor alpha (THRa1), THRA (gene 7067) (P10827 whole entry, looked up, the tested form may be a part): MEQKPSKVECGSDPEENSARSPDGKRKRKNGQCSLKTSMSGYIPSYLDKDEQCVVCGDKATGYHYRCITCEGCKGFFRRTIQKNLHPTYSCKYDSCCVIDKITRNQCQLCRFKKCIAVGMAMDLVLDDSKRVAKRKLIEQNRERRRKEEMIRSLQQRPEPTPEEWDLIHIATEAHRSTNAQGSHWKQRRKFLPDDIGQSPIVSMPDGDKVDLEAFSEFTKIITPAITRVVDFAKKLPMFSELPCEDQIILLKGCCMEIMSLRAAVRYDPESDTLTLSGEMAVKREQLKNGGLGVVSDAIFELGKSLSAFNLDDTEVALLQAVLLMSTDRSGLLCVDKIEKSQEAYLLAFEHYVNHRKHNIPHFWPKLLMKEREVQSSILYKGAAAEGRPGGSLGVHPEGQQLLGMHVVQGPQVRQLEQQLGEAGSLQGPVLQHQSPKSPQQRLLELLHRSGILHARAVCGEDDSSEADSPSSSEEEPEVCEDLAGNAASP

Assay [20] is described as follows: BSK_BE3C_SRB: Viability Assessment in the BioMAP Diversity Plus: BE3C Assay (AID 2283028).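 As to AC50: fitted both ways so AC50 may mark signal gain or loss versus DMSO.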 Conditions: primary human bronchial epithelial cells. The gist of the method: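 Human bronchial epithelial primary cells in confluent culture, 24 h after chemical dosing; total protein by 0.1% SRB staining after 10% TCA fixation, read at 560 nm. Bidirectional fitting versus DMSO baseline.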

Chain of E-selectin (Homo sapiens) (P16581 whole entry, looked up): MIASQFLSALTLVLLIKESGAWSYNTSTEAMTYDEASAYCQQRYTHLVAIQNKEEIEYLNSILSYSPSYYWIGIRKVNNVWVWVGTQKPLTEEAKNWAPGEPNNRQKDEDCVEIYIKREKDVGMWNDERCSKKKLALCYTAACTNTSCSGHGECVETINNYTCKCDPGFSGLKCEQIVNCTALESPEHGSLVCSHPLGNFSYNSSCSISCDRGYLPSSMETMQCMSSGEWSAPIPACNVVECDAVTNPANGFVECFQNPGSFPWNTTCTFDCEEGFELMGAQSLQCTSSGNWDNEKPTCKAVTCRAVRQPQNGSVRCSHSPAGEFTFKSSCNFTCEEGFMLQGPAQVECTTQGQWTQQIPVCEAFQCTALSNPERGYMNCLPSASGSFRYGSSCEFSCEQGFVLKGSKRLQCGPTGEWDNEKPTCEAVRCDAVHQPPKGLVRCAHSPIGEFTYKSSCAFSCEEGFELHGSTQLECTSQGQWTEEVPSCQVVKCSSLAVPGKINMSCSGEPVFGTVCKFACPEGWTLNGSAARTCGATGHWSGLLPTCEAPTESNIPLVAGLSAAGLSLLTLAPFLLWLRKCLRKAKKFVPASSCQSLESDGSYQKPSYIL
Chain of human Retinoid X Receptor beta (RXRb), RXRB (gene 6257) (P28702 whole entry, looked up, the tested form may be a part): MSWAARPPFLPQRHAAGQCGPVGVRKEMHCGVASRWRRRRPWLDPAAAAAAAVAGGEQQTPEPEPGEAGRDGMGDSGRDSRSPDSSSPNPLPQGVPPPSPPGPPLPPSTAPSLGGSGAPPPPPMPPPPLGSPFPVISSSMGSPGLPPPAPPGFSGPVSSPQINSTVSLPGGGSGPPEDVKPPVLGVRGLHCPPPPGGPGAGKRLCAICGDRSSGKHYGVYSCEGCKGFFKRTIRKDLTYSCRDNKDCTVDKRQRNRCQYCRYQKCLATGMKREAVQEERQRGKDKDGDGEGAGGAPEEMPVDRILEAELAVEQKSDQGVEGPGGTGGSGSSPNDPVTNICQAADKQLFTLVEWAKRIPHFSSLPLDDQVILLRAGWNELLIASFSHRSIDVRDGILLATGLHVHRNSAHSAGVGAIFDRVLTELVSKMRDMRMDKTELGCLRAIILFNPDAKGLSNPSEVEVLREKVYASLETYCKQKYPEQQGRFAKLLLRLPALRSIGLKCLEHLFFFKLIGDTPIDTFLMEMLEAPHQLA
Chain of human Vitamin D Receptor (VDR), VDR (gene 7421) (P11473 whole entry, looked up, the tested form may be a part): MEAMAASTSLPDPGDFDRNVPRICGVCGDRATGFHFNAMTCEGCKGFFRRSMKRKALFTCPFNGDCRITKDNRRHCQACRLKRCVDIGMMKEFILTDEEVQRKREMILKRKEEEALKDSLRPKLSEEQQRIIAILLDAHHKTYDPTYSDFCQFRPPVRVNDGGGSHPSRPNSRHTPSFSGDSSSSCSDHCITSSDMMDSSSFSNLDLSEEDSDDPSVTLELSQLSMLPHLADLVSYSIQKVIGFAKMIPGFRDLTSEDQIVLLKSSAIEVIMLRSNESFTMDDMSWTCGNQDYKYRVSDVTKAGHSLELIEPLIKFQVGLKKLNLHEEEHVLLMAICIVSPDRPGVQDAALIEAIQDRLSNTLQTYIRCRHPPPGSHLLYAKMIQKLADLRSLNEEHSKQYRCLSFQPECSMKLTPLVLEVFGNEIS

On to `CC(CO)OC(C)CO` (stereo not drawn) (tested in a mixture with another compound), for which the call in [1], in assay [3], in [4], in assay [5], in assay [6] and in [7] was inactive. The outcome in assay [8], in assay [9], in assay [10], in assay [11], in assay [12] and in assay [13] was inactive. The result in [14], in [15], in assay [16], in [17] and in [18] was inactive. Moreover, in [2], the half-maximal activity concentration (AC50) was 13.8 µM (active).
As to `CCOc1ccc2c(c1)C(C)=CC(C)(C)N2`, the half-maximal activity concentration (AC50) in assay [1] was 100 µM (active); in assay [2] it was 6.69 µM (active); in assay [19], 100 µM (active); in assay [10], 150 µM (active). Also, the result in assay [3], in assay [4], in [5], in assay [6], in assay [8] and in assay [9] was inactive. Moreover, the result in assay [11], in assay [12], in [13], in [14], in assay [15] and in [16] was inactive. The outcome in assay [17] and in assay [18] was inactive.
Regarding `CC(C)(C)c1cc(O)c(C(C)(C)C)cc1O`, the AC50 in [1] is 60.2 µM (active); in assay [2] it was 59.4 µM (active); in assay [6], 2.88 µM (active); in assay [7] it was 9 µM (active); in assay [10], 61.2 µM (active); in assay [13], 9.8 µM (active). The half-maximal activity concentration (AC50) is 5.24 µM (active) in [14], 3.45 µM (active) in [15], 4.17 µM (active) in [17] and 1.02 µM (active) in [18]. Further, the result in [3], in [4], in assay [5], in assay [8], in assay [9] and in [11] was inactive. For the same compound, the outcome in [12] and in [16] was inactive.
Regarding `CCCCC(CC)COC(=O)CC(C(=O)OCC(CC)CCCC)S(=O)(=O)O` (stereo not drawn), the call in assay [1], in [2], in assay [10], in assay [16] and in assay [18] was inactive. Further, the AC50 in assay [3] is 38.1 µM (active); in assay [4] it was 11.6 µM (active); in [5], 31.4 µM (active); in assay [6], 29.3 µM (active); in assay [8], 30.6 µM (active); in assay [9], 38 µM (active). The AC50 in [11] is 31.2 µM (active); in assay [12], 10.2 µM (active); in assay [13] it was 37.5 µM (active); in assay [14] it was 32.2 µM (active); in assay [15], 38 µM (active); in assay [20], 6.46 µM (active). In addition, the AC50 in assay [17] was 39 µM (active).
For `Cc1ccc(C(C)C)c(O)c1`, the compound was called inactive in assay [1], in assay [19], in assay [3], in assay [4], in assay [5] and in [6]. The result in assay [7], in assay [8], in [9], in assay [11], in [12] and in assay [13] was inactive. Moreover, the outcome in assay [14], in assay [15], in [20], in assay [16], in assay [17] and in assay [18] was inactive. Also, in assay [2], the AC50 is 40.6 µM (active).
As to `CCCCCCOCCO`, the compound was called inactive in assay [1], in assay [2], in assay [19], in assay [3], in assay [4] and in [5]. Also, the outcome in assay [6], in assay [8], in assay [9], in assay [10], in [11] and in assay [12] was inactive. Besides, the result in assay [13], in [14], in assay [15], in assay [20], in assay [16] and in assay [17] was inactive. In assay [18], the result was inactive.
Regarding `CCOC(=O)C(C)(C)Oc1ccc(Cl)cc1`, the compound was classed as inactive in assay [1], in assay [2], in [3], in assay [4], in [5] and in [6]. Also, the outcome in assay [7], in [8], in assay [9], in assay [11], in assay [12] and in [13] was inactive. In addition, the outcome in assay [14], in assay [15], in [20], in assay [16], in [17] and in assay [18] was inactive.

As usually defined, the AC50 is the concentration at which the activity in the assay is half-maximal.
